In PubChem BioAssay AID861 (The Scripps Research Institute Molecular Screening Center, 2007):
Among all 200,000 compounds or so, about 360 (0.18%) were called active. For the sample, actives were picked, then their nearest neighbours and some compounds at random. Unmarked numbers belong to inactive results. No stated cut-off is given here; in the data, active means inhibition above about 25%; inactive means the rest.

These molecules were tested against Toll-like receptor 4 (Homo sapiens) + Myeloid differentiation primary response protein MyD88 (Homo sapiens) (UniProt O00206+Q99836) (assay: disruptors of TLR4 binding to MyD88 – cell-based, HeLa CL3-4, BLA complementation, FRET ratio, primary screen (AID 861;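 further: 0% = vehicle and 100% = reference inhibitor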)). Conditions: HeLa CL3-4 TLR4/MyD88 BLA complementation, at 8.4 µM, hits give high values.
Sequence of Toll-like receptor 4 (Homo sapiens) + Myeloid differentiation primary response protein MyD88 (Homo sapiens) (O00206 whole entry, looked up): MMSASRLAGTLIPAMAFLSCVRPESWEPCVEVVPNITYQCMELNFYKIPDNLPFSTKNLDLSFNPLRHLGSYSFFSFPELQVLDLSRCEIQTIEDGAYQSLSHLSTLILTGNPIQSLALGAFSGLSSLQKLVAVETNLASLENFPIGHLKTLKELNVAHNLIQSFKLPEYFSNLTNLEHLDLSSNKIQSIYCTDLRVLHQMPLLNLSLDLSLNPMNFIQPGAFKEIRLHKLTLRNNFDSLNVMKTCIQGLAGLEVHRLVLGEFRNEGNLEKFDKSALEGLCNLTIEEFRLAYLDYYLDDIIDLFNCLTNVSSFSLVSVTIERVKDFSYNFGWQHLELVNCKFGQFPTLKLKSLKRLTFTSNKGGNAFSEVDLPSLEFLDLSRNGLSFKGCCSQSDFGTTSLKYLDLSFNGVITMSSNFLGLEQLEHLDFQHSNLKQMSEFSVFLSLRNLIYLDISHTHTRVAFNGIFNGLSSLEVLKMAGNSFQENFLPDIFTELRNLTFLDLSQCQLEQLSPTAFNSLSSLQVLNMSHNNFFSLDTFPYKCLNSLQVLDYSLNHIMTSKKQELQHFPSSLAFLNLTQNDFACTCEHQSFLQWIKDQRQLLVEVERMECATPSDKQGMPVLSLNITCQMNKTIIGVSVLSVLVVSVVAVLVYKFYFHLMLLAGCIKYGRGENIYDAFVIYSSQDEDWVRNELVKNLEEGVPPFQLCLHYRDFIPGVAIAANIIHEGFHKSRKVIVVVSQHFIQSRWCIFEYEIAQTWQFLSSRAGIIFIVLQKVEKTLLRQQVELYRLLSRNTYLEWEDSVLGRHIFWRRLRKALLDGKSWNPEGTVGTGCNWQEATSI
Sequence of Toll-like receptor 4 (Homo sapiens) + Myeloid differentiation primary response protein MyD88 (Homo sapiens) (Q99836 whole entry, looked up): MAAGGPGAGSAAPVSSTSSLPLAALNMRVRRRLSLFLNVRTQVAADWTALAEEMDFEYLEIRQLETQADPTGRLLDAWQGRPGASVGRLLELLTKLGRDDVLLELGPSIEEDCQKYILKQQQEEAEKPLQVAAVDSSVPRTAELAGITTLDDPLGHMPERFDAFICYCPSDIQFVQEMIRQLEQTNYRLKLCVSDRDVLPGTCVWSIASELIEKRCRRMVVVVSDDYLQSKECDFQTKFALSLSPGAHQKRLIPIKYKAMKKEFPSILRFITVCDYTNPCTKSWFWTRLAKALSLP

| SMILES | inhibition |
| --- | --- |
| Fc1cccc(F)c1CN1CCN(Cc2c(F)cccc2F)CC1 | 6.5% |
| CC(C)c1ccc(O)c(CN2CCN(c3ccccc3)CC2)c1 | -8.07% |
| CCOc1ccc(C2SCC(=O)Nc3c2c(C)nn3C2CCOC(C)(C)C2)cc1 (stereo not given) | -12% |
| COc1ccc(CN2CCN(c3ccccc3F)CC2)c(OC)c1 | 29.3% (active) |
| CN(C)CCCN=Cc1c(O)n(Cc2ccco2)c(=O)[nH]c1=O | -1.36% |
